The entries come from a sample that favours hits as a whole.
C diff growth: C. difficile growth inhibition; Clostridium difficile clinical isolate growth, OD600, 24 h; hits give low values; growth activity, negative = inhibition, % at 16 µg/mL (by protocol); hit rate 0.25% among 86,000; AID 1259249;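 active = mean growth activity at or below -80% and every replicate also at or below -80%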;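 note: 0% = DMSO wells and -100% = levofloxacin 16 µg/mL wells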
Tcruzi prolif: T. cruzi proliferation inhibition. AID 624255. hit rate 5.9% among 77,000. T. cruzi beta-gal in NIH3T3, GalScreen luminescence, 90 h. inhibition, % at 8.34 µM;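 active = mean inhibition above about 93%, with at least 55% of replicates each passing it, limit read from the data, passing the limit was not always enough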
* hit, by the source's call; · = no result shown; ! = not confirmed by another sample.

SMILES | C diff growth | Tcruzi prolif
O=C(Nc1ccccc1F)N1CCCCN2[C@H](CO)[C@H](c3ccc(C#Cc4ccccc4)cc3)[C@@H]2C1 | -2 | 75
CC(=O)N1CC(=O)N2[C@H](C1)[C@@H](c1ccc(-c3cccc(C(=O)N(C)C)c3)cc1)[C@@H]2CO | 1 | ·
C[C@@H]1CN([C@@H](C)CO)C(=O)c2cccc(NC(=O)Nc3ccccc3)c2O[C@H]1CN(C)CC1CCCCC1 | 5 | 60
CO[C@@H]1CN(C)C(=O)c2cc(NC(=O)c3nc4ccccc4s3)ccc2OC[C@H](C)N(Cc2ccncc2)C[C@H]1C | -4 | 88
O=C(NCC1CC1)[C@@H]1[C@@H](CO)[C@@H]2Cn3c(ccc(-c4ccc(F)cc4)c3=O)[C@H]1N2 | 0 | 7
C[C@H](CO)N1C[C@H](C)[C@H](CN(C)CC2CCCCC2)Oc2ccc(NC(=O)Nc3ccc4c(c3)OCO4)cc2C1=O | 42 | -15
OC[C@H]1[C@@H](c2ccc(Br)cc2)[C@H]2CN(Cc3ccccn3)CCCCN21 | 4 | 25
O=S(=O)(NC[C@@H]1N[C@@H](CO)[C@@H]1c1ccccc1)c1ccccc1 | -4 | 61
CCC(=O)N(C)C[C@@H]1Oc2cc(-c3ccc(OC)cc3)ccc2S(=O)(=O)N([C@@H](C)CO)C[C@@H]1C | 1 | ·
COc1cccc(-c2ccc3c(c2)[C@@H]2[C@@H](CCN2Cc2ccccc2OC)[C@@H](CO)N3)c1 | -98* | -2
CCCNC(=O)N1[C@H](C#N)[C@@H](c2ccc(-c3cccnc3)cc2)[C@@H]1CO | 1 | 56
C[C@H](CO)N1C[C@H](C)[C@@H](CN(C)Cc2ccc(C(F)(F)F)cc2)Oc2ccc(NC(=O)Nc3ccc(C(F)(F)F)cc3)cc2C1=O | 16 | 36
COc1ccccc1CN1CC[C@@H]2[C@H](CO)Nc3ccc(C#Cc4ccccc4)cc3[C@@H]21 | -99* | -16
Cc1cccc(-c2ccc(C3[C@@H]4CN(Cc5cccc(F)c5)C[C@H]3N4)cc2)c1 (stereo not given in full) | -97* | ·
C/C=C/c1ccc([C@@H]2[C@@H](CO)N(c3nc(CC)cs3)[C@H]2C#N)cc1 | 29 | 81
C[C@@H]1CN([C@H](C)CO)C(=O)c2cc(NC(=O)Cc3ccccc3)ccc2O[C@@H](C)CCCCO[C@@H]1CN(C)S(=O)(=O)c1cccs1 | 4 | -98
O=C(Nc1ccccc1)N1CCCCN2[C@H](CO)[C@H](c3ccc(C#Cc4ccccc4)cc3)[C@H]2C1 | -101* | 76
CC(=O)N[C@@H]1CC[C@H](CCNC(=O)Nc2ccc(C(F)(F)F)cc2)O[C@H]1CO | -94* | 11
O=C(Nc1cccc(Cl)c1)N1[C@@H]2CNC[C@H]1C2c1ccc(/C=C/c2ccccc2)cc1 (stereo not given in full) | -95*! | ·
CO[C@H]1CN(C)C(=O)c2ccc(NC(=O)C3CC3)cc2OC[C@@H](C)N(C(=O)c2ccccc2F)C[C@@H]1C | · | -15
CO[C@@H]1CN(C)C(=O)c2cc(NC(=O)Nc3ccc(Cl)c(Cl)c3)ccc2OC[C@H](C)NC[C@@H]1C | -97* | -42
CNC(=O)C[C@@H]1CC[C@@H]2[C@@H](COc3ccc(NC(=O)C4CCCCC4)cc3C(=O)N2C)O1 | 1 | -5
O=C(C[C@H]1C=C[C@@H](NS(=O)(=O)c2ccc(F)cc2)[C@H](CO)O1)NC1CCC1 | 0 | ·
CCCNC(=O)C[C@@H]1CC[C@H]2[C@@H](COC[C@@H](O)CN2C(=O)Nc2ccc(Cl)c(Cl)c2)O1 | -103*! | -17
COc1cccc(NC(=O)N2CC[C@@H]3[C@H]2c2cc(-c4cccc(OC)c4)ccc2N(C)[C@H]3CO)c1 | -2 | ·
SMILES | C diff growth | Tcruzi prolif
C[C@@H]1CN([C@H](C)CO)C(=O)c2cc(-c3cccc(F)c3)cnc2O[C@@H]1CN(C)Cc1ccccn1 | -1 | ·
CN(C)c1ccc2c(c1)[C@@H]1C[C@@H](CC(=O)NCc3ccccc3)O[C@H](CO)[C@@H]1O2 | · | 38
C[C@@H]1CN([C@H](C)CO)C(=O)c2cc(NS(=O)(=O)c3cccs3)ccc2O[C@@H](C)CCCCO[C@H]1CN(C)Cc1ccc(C(=O)O)cc1 | -4 | ·
COC(=O)C[C@@H]1C[C@@H]2c3cc(NC(=O)Nc4ccccc4F)ccc3O[C@@H]2[C@@H](CO)O1 | -7 | 60
CCCC#Cc1ccc([C@@H]2[C@H](C#N)N(S(C)(=O)=O)[C@H]2CO)cc1 | 14 | 89
COc1cccc(C(=O)Nc2ccc3c(c2)OC[C@@H](C)N(C(=O)C2CCCC2)C[C@@H](C)[C@H](OC)CN(C)C3=O)c1 | · | 39
C[C@@H]1CCCCO[C@@H](CN(C)S(=O)(=O)c2cccs2)[C@@H](C)CN([C@H](C)CO)C(=O)c2cc(NS(=O)(=O)c3ccccc3)ccc2O1 | -3 | -13
COc1ccc(CN(C)C[C@H]2OCCCC[C@@H](C)Oc3ccc(NS(=O)(=O)c4c(C)noc4C)cc3C(=O)N([C@@H](C)CO)C[C@@H]2C)cc1 | -3 | 53
C/C=C/c1ccc([C@@H]2[C@H]3CN(C(=O)c4ccncc4)CC(=O)N3[C@H]2CO)cc1 | -7 | ·
O=C(Nc1ccc(F)cc1)Nc1ccc2c(c1)[C@@H]1C[C@@H](CC(=O)N3CCCCC3)O[C@H](CO)[C@@H]1O2 | 2 | 73
C[C@@H]1CN([C@H](C)CO)S(=O)(=O)c2ccc(C#Cc3ccccc3)cc2O[C@@H]1CN(C)S(=O)(=O)c1cn(C)cn1 | -16 | 42
CC(=O)N(C)C[C@H]1Oc2cc(-c3ccc(F)cc3)ccc2S(=O)(=O)N([C@H](C)CO)C[C@@H]1C | -1 | 42
C[C@H]1CN([C@@H](C)CO)C(=O)c2cccc(NC(=O)Nc3ccc4c(c3)OCO4)c2O[C@@H]1CN(C)S(=O)(=O)c1ccccc1 | -6 | 13
C[C@@H]1CCCCO[C@@H](CN(C)Cc2ccc(C(=O)O)cc2)[C@@H](C)CN([C@@H](C)CO)C(=O)c2cc(NC(=O)c3ccncc3)ccc2O1 | -1 | 50
CO[C@H]1CN(C)C(=O)c2cc(NC(=O)Nc3ccc(Cl)c(Cl)c3)ccc2OC[C@H](C)NC[C@H]1C | -99* | -43
CN(C)CC#Cc1ccc([C@@H]2[C@H]3CN(C(=O)C4CCCC4)CCCCN3[C@H]2CO)cc1 | 0 | 24
COc1cccc(NC(=O)N2[C@@H]3CNC[C@H]2C3c2ccc(/C=C/c3ccccc3)cc2)c1 (stereo not given in full) | -98*! | ·
N#C[C@@H]1[C@@H](c2ccc(-c3cccc(F)c3)cc2)[C@H](CO)N1c1nc(-c2ccccc2)cs1 | 11 | ·
Cc1cccc(-c2ccc([C@H]3[C@@H](CO)N4CCCCN(C(=O)c5ccncc5)C[C@@H]34)cc2)c1 | 4 | 79
COc1cccc(-c2ccc3c(c2)[C@H]2[C@H](CCN2Cc2ccccc2OC)[C@H](CO)N3)c1 | -91* | 5
COc1cc(CN2[C@@H]3CNC[C@H]2C3c2ccc(/C=C/c3ccccc3)cc2)cc(OC)c1 (stereo not given in full) | -93*! | ·
COc1ccccc1-c1ccc(C2[C@@H]3CN(Cc4cccc(F)c4)C[C@H]2N3)cc1 (stereo not given in full) | -90*! | ·

Screening data: PubChem, Broad Institute
